From PubChem BioAssay (Tox21)
Several values for one entry are separate records, joined by “and”; a condition that tells them apart may be missing. Equal entries are not always repeated. Results filed as inconclusive are left out. Activity calls are given as the source filed them. Unless noted, the call rests on the fitted dose curve; in most records, active means well fitted curve in the direction sought with a large enough effect in the repeat runs; inconclusive means weak or mixed curves; inactive means no such curve, though single readings can be large; an effect the other way counts as inactive or inconclusive.

Experiments:
[1] = qHTS assay for small molecules that induce genotoxicity in human embryonic kidney cells expressing luciferase-tagged ATAD5 (AID 651632); further: on the % scale 0 is the no-effect control and ±100 the full control effect; nearly all actives have a fitted effect of over 15% in size
In short: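 Genotoxicity read-out via ATAD5-luciferase: HEK293T cells, 16 hr compound incubation at 37C, Amplite detection.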

[2] = qHTS assay for small molecule agonists of the p53 signaling pathway - cell viability (AID 651633; calls by dose curve; further: nearly all actives have a fitted effect of over 30% in size; further: potency means the concentration at half of the fitted maximal effect)
In short: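 p53RE-bla cells, seeded at 4,000 per well and rested 5 h at 37 C/5% CO2, received compounds in DMSO for 16 h at 37 C. CellTiter-Glo was then added, and luminescence was read after 30 min at room temperature to gauge cytotoxicity.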

[3] = qHTS assay for small molecule disruptors of the mitochondrial membrane potential - cell viability (AID 720634; calls by dose curve; further: nearly all actives have a fitted effect of over 20% in size; further: potency means the concentration at half of the fitted maximal effect)
In short: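 Human hepatoma HepG2 cells were treated for 1 hr with test chemicals, then given m-MPI dye and CellTiter-Glo. Cell viability reflects luminescence proportional to cellular ATP.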

[4] = qHTS assay for small molecule disruptors of the mitochondrial membrane potential (AID 720635); further: potency means the concentration at half of the fitted maximal effect
In short: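 HepG2 cells (2,000/well) attached overnight at 37C, then took compound for 1 hr at 37C, 5% CO2. Mito-MPS dye was added for 30 min; fluorescence was read at 490/535 nm (monomers) and 540/590 nm (aggregates).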

[5] = qHTS assay to test for compound auto fluorescence at 590 nm (red) in HepG2 cells (AID 720674); further: on the % scale 0 is the no-effect control and ±100 the full control effect
In short: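 Intrinsic compound fluorescence in the red window (Ex/Em 540/590 nm) is measured in attached HepG2 cells exposed for 1 hr, DMSO vehicle as baseline, benchmarked to Rose Bengal sodium.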

[6] = qHTS assay to test for compound auto fluorescence at 535 nm (green) in HepG2 cells (AID 720675); further: on the % scale 0 is the no-effect control and ±100 the full control effect
[7] = qHTS assay to test for compound auto fluorescence at 460 nm (blue) in HEK293 cells (AID 720678); further: potency means the concentration at half of the fitted maximal effect
In short: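 After cell attachment (4-5 hr, 37C), compounds were pinned onto HEK293 monolayers in 10% dialyzed FBS medium. The blue channel (405/460 nm) was read following overnight culture. Equivalency was calculated against triamterene.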

[8] = qHTS assay to test for compound auto fluorescence at 590 nm (red) in HEK293 cells (AID 720679); further: on the % scale 0 is the no-effect control and ±100 the full control effect
In short: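 Plates of HEK293 cells (10% dialyzed FBS) are treated with 23 nL compound or DMSO vehicle after a 4-5 hr attachment period, incubated overnight at 37C, and read for red fluorescence at 540/590nm.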

[9] = qHTS assay to test for compound auto fluorescence at 535 nm (green) in HEK293 cells (AID 720680); further: on the % scale 0 is the no-effect control and ±100 the full control effect
[10] = qHTS assay to test for compound auto fluorescence at 460 nm (blue) in HEK293 cell free culture (AID 720681); further: potency means the concentration at half of the fitted maximal effect
In short: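 Test compounds were pinned into cell-free culture medium (DMEM with 10% FBS) and fluorescence was read directly at Ex/Em 405/460 nm. Signals were expressed as fluorescence equivalents of triamterene, with DMSO vehicle as control.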

[11] = qHTS assay to test for compound auto fluorescence at 535 nm (green) in HEK293 cell free culture (AID 720682); further: on the % scale 0 is the no-effect control and ±100 the full control effect
In short: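 Compounds were pin-transferred into cell-free DMEM with 10% FBS, and green fluorescence was read at excitation 485 nm and emission 535 nm. Intensities were expressed as fluorescein-equivalent values.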

[12] = qHTS assay to test for compound auto fluorescence at 590 nm (red) in HEK293 cell free culture (AID 720683); further: on the % scale 0 is the no-effect control and ±100 the full control effect
In short: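 Tox21 10K library compounds were pinned into cell-free DMEM with 10% FBS and fluorescence was read at excitation 540 nm. Activity is expressed as Rose Bengal sodium equivalency.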

[13] = qHTS assay to test for compound auto fluorescence at 590 nm (red) in HepG2 cell free culture (AID 720684); further: on the % scale 0 is the no-effect control and ±100 the full control effect
In short: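 Measured in medium alone (MEM containing 10% FBS) following pintool addition of compound; emission at 590 nm with 540 nm excitation, referenced to Rose Bengal sodium.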

[14] = qHTS assay to test for compound auto fluorescence at 460 nm (blue) in HepG2 cell free culture (AID 720685); further: on the % scale 0 is the no-effect control and ±100 the full control effect
In short: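 Compound (23 nL) or DMSO pinned into cell-free MEM with 10% FBS; blue fluorescence read at 405/460 nm excitation/emission, expressed as auto-fluorescence equivalency to triamterene.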

[15] = qHTS assay to test for compound auto fluorescence at 535 nm (green) in HepG2 cell free culture (AID 720686); further: on the % scale 0 is the no-effect control and ±100 the full control effect
[16] = qHTS assay to test for compound auto fluorescence at 460 nm (blue) in HepG2 cells (AID 720687); further: on the % scale 0 is the no-effect control and ±100 the full control effect
In short: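 Cells (2,000/well in MEM with 10% FBS) attached overnight at 37 C, then were exposed to compound or DMSO for 1 hr at 37 C, 5% CO2. Fluorescence read at Ex/Em 405/460 nm, expressed as triamterene-equivalent signal.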

[17] = biological target: Glucocorticoid receptor (Homo sapiens) (UniProt P04150); assay: qHTS assay to identify small molecule agonists of the glucocorticoid receptor (GR) signaling pathway (AID 720691; active means well fitted activation curve with a large enough effect in the signal ratio in the repeat runs, not every such curve was filed as active; the % refers to the signal ratio; further: on the % scale 0 is the no-effect control and ±100 the full control effect)
Sequence of Glucocorticoid receptor (Homo sapiens) (P04150 whole entry, looked up): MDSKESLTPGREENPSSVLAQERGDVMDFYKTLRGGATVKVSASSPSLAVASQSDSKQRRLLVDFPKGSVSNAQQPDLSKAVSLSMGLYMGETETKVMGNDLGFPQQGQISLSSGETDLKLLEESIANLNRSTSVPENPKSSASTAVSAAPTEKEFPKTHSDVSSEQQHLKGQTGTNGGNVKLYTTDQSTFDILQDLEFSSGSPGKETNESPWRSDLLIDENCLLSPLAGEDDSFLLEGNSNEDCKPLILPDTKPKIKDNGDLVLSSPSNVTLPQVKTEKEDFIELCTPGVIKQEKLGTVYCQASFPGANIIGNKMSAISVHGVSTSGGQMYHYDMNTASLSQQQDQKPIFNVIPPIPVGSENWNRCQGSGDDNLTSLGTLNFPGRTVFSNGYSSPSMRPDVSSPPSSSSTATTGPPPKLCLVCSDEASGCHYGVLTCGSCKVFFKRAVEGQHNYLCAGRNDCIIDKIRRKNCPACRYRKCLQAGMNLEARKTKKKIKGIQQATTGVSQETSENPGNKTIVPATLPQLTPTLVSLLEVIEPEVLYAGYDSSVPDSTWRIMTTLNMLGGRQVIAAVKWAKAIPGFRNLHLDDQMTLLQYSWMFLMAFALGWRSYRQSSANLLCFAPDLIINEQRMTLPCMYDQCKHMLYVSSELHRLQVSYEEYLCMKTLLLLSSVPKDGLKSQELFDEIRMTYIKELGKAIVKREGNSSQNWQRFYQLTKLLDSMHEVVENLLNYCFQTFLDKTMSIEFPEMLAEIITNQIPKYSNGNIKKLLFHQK
In short: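 Beta-lactamase reporter activity, read as fluorescence intensity, was measured in GR-bla HeLa cells exposed to compounds for 18 h at 37 C and then loaded with LiveBLAzer B/G FRET substrate for 2 h at room temperature.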

[18] = biological target: Glucocorticoid receptor (Homo sapiens) (UniProt P04150); assay: qHTS assay to identify small molecule antagonists of the glucocorticoid receptor (GR) signaling pathway (AID 720692; active means well fitted inhibition curve with a large enough effect in the signal ratio in the repeat runs, not every such curve was filed as active; the % refers to the signal ratio; further: potency means the concentration at half of the fitted maximal effect)
In short: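 Fluorescence from cleaved LiveBLAzer B/G FRET substrate reports GRE-driven beta-lactamase in HeLa cells; compounds are tested against 5 nM dexamethasone (final) over 18 h at 37 C, substrate incubation 2 h at room temperature.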

[19] = qHTS assay for small molecules that induce genotoxicity in human embryonic kidney cells expressing luciferase-tagged ATAD5 - cell viability (AID 651634; calls by dose curve; further: nearly all actives have a fitted effect of over 25% in size; further: potency means the concentration at half of the fitted maximal effect)
In short: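 Live-cell protease activity (CellTiter-Fluor, fluorescence) indicates viability. HEK293T cells with luciferase-tagged ATAD5; 15.5 hr compound treatment at 37C.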
Tags describe the fitted curve by direction and shape or compound fluorescence and quenching.

O=[N+]([O-])c1ccc(Oc2ccc(C(F)(F)F)cc2[N+](=O)[O-])cc1
active: Potency [3] 19.3 µM | Potency [4] 12.2 µM
inactive: Potency [1] | Potency [2] | outcome [5] | outcome [6] | Potency [7] | outcome [8] | outcome [9] | Potency [10] | outcome [11] | outcome [12] | outcome [13] | Potency [14] | outcome [15] | Potency [16] | Potency [17]

ClCc1ccc(Cl)cc1Cl
inactive: Potency [1] | Potency [2] | Potency [3] | outcome [5] | outcome [6] | Potency [7] | outcome [8] | outcome [9] | Potency [10] | outcome [11] | outcome [12] | outcome [13] | Potency [14] | outcome [15] | Potency [16] | Potency [17] | Potency [18]

CC1(C)[C@H](C(=O)O[C@H](C#N)c2cccc(Oc3ccccc3)c2)[C@@H]1/C=C(\Cl)C(F)(F)F
inactive: Potency [1] | Potency [2] | outcome [5] | outcome [6] | Potency [7] | outcome [8] | outcome [9] | Potency [10] | outcome [11] | outcome [12] | outcome [13] | Potency [14] | outcome [15] | Potency [16] | Potency [17]
active: Potency [4] 25.3 µM

CCCN(CCC)c1c([N+](=O)[O-])cc(S(N)(=O)=O)cc1[N+](=O)[O-]
inactive: Potency [1] | outcome [5] | outcome [6] | Potency [7] | outcome [8] | outcome [9] | Potency [10] | outcome [11] | outcome [12] | outcome [13] | Potency [14] | outcome [15] | Potency [16]
active: Potency [19] 54.5 µM | Potency [3] 32.7 µM | Potency [4] 3.67 µM

CCCCCCCCCCCCCCCC[N+](C)(C)C
active: Potency [4] 13.3 µM and 10.5 µM and 27.3 µM
inactive: Potency [1] | Potency [19] | Potency [3] | outcome [5] | outcome [6] | Potency [7] | outcome [8] | outcome [9] | Potency [10] | outcome [11] | outcome [12] | outcome [13] | Potency [14] | outcome [15] | Potency [16]

Cc1cc(C)c(C2=C(OC(=O)CC(C)(C)C)C3(CCCC3)OC2=O)c(C)c1
active: Potency [4] 12.8 µM
inactive: Potency [1] | Potency [2] | outcome [5] | outcome [6] | Potency [7] | outcome [8] | outcome [9] | Potency [10] | outcome [11] | outcome [12] | outcome [13] | Potency [14] | outcome [15] | Potency [16] | Potency [17]

CC[C@H](C)[C@H]1O[C@]2(C=C[C@@H]1C)C[C@@H]1C[C@@H](C/C=C(\C)[C@@H](O[C@H]3C[C@H](OC)[C@@H](O[C@H]4C[C@H](OC)[C@@H](O)[C@H](C)O4)[C@H](C)O3)[C@@H](C)/C=C/C=C3\CO[C@@H]4[C@H](O)C(C)=C[C@@H](C(=O)O1)[C@]34O)O2
active: Potency [2] 14.4 µM | Potency [4] 28.7 µM | Potency [18] 23.9 µM
inactive: Potency [1] | Potency [3] | outcome [5] | outcome [6] | Potency [7] | outcome [9] | Potency [10] | outcome [11] | outcome [12] | outcome [13] | Potency [14] | outcome [15] | Potency [16] | Potency [17]

Clc1ccc(CCC(Cn2ccnc2)Sc2c(Cl)cccc2Cl)cc1 (centres undefined)
inactive: Potency [1] | Potency [19] | Potency [3] | fluorescence, relative to Rose Bengal [5] -0.283% [at 18.6 µM] | fluorescence, % of fluorescein control [6] -0.0029% [at 18.6 µM] | fluorescence, % of triamterene [7] 0.0582% [at 18.6 µM] | fluorescence, % of fluorescent control [8] 0.0698% [at 18.6 µM] | fluorescence, % of fluorescein [9] 0.0661% [at 18.6 µM] | fluorescence, % of fluorescent control [10] 0.052% [at 18.6 µM] | activity change [11] -0.055% [at 18.6 µM] | fluorescence, % of fluorescent control [12] -0.0573% [at 18.6 µM] | fluorescence, % of Rose Bengal [13] 0.657% [at 18.6 µM] | fluorescence, % of fluorescent control [14] 0.0259% [at 18.6 µM] | fluorescence, % of fluorescein control [15] 0.0716% [at 18.6 µM] | fluorescence, % of fluorescent control [16] -0.0565% [at 18.6 µM] | Potency [18]

COc1ccc(N)cc1N
inactive: Potency [1] | outcome [5] | outcome [6] | Potency [7] | outcome [8] | outcome [9] | Potency [10] | outcome [11] | outcome [13] | Potency [14] | outcome [15] | Potency [16] | Potency [17]
active: Potency [2] 22.4 µM and 33 µM | Potency [3] 63.1 µM and 29.4 µM | Potency [4] 1.78 µM and 4.15 µM

Cc1cc(SCc2sc(-c3ccc(C(F)(F)F)c(F)c3)nc2C)ccc1OCC(=O)O
inactive: Potency [1] | outcome [5] | outcome [6] | Potency [7] | outcome [8] | outcome [9] | Potency [10] | outcome [11] | outcome [12] | outcome [13] | Potency [14] | outcome [15] | Potency [16]
active: Potency [2] 48.6 µM

COP(=O)(OC)SCn1c(=O)oc2cc(Cl)cnc21
inactive: Potency [1] | Potency [2] | Potency [3] | outcome [5] | outcome [6] | Potency [7] | outcome [8] | outcome [9] | Potency [10] | outcome [11] | outcome [12] | outcome [13] | Potency [14] | outcome [15] | Potency [16] | Potency [17]

Cc1c(Cl)c(=O)oc2cc(OP(=O)(OCCCl)OCCCl)ccc12
inactive: Potency [1] | Potency [2] | Potency [3] | outcome [5] | outcome [6] | outcome [9] | outcome [11] | outcome [12] | outcome [13] | outcome [15] | Potency [17] | Potency [18]
active: Potency [7] 12.6 µM [fluorescent] | Potency [10] 12.6 µM

C[C@]12Cc3nonc3C[C@@H]1CC[C@@H]1[C@@H]2CC[C@@]2(C)[C@H]1CC[C@]2(C)O
active: Potency [2] 29.8 µM | Potency [18] 7.56 µM
inactive: Potency [1] | outcome [5] | outcome [6] | Potency [7] | outcome [8] | outcome [9] | Potency [10] | outcome [11] | outcome [13] | Potency [14] | outcome [15] | Potency [16]

CC(C)(O)c1cnn2c(-c3ccc(F)c(-c4c(F)cccc4C#N)c3)cnc2n1
inactive: Potency [1] | Potency [2] | outcome [5] | outcome [6] | Potency [7] | outcome [9] | Potency [10] | outcome [11] | outcome [12] | outcome [13] | Potency [14] | outcome [15] | Potency [16]
active: Potency [4] 19.3 µM
